HepG2 tox: HepG2 cytotoxicity, counter-screen for TGF-b inhibitors; HepG2 CAGA-GFP viability, ATP luminescence, 18 h; Potency, µM (top dose mostly 46.1 µM), for the others: at the top dose activity change, negative = cytotoxicity, most hits filed as cytotoxic; 0.76% of 410,000 active; note: potency is the fitted concentration of half-maximal effect
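CellTiter-Glo luminescence gave cytotoxicity after 18 hours at 37 degrees C. The cells were HepG2 CAGA-GFP in 1% FBS DMEM, stimulated with 500 pg/mL TGF-beta after compound addition. %Activity was normalised to no-cell wells (complete cell-killing) and DMSO (no toxicity), and curves were fitted and classified.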
ATXN2 expr inh: reduces ATXN2 reporter expression in HEK-293 cells; HEK-293 ATXN2-luciferase reporter, luminescence, 24 h; Potency, µM (titrated, usually from 57 µM), for the others: top-dose activity change, negative = inhibition, usual class: inhibitors; 0.72% of 360,000 active; note: potency is the fitted concentration of half-maximal effect; % is set by controls: 0 for no effect and ±100 for the full control effect; nearly all actives have a fitted effect of over 55% in size
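ATXN2-luciferase reporter cells (luciferase flanked by upstream and downstream ATXN2 gene portions) were treated 24 h at 37 °C with compounds at up to 57 uM. SteadyGlo luminescence gave expression; GF-AFC fluorescence gave viability.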
TGFb SMAD3 inh: TGF-b pathway inhibition. Potency, µM (highest dose often 46.1 µM), for inactives: at the highest dose activity, negative = inhibition, usual class: inhibitors. 1.2% of 410,000 active. HepG2 CAGA-GFP TGF-b/SMAD3 reporter, GFP fluorescence, 18 h; TGF-beta stimulated, 500 pg/mL final; note: potency is the fitted concentration of half-maximal effect; % is set by controls: 0 for no effect and ±100 for the full control effect; nearly all actives have a fitted effect of over 65% in size
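Inhibition was scored as loss of TGF-beta-induced (500 pg/mL final, 18 hours, 37 degrees C) GFP in HEPG2 cells carrying a CAGA-GFP reporter, in DMEM with 1% FBS. Well GFP was summed per cell; Activity was normalised to unstimulated and stimulated DMSO wells, then concentration-response fitting.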
ATXN viability: viability counter-screen for ATXN expression inhibitors | S2 cells (HEK-293 line with an ATXN2-luciferase reporter) viability, CellTiter-Fluor protease fluorescence, 24 h | Potency, µM (doses to about 56.7 µM), most hits filed as cytotoxic | 0.49% of 400,000 active | AID 651635; note: potency is the fitted concentration of half-maximal effect; nearly all actives have a fitted effect of over 40% in size
IL-1B inflam inh: inflammasome signaling inhibition, IL-1 beta readout; THP-1 LPS/ATP IL-1B secretion, AlphaLISA, 16 h; stronger effect = lower value; activity change, % at 57.5 µM; 4.7% of 360,000 active; AID 743279; in the data active = activity change below about -50%; inconclusive = mostly about -30% to -49%; note: % is set by controls: 0 for no effect and ±100 for the full control effect
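Secreted IL-1B measured by AlphaLISA bead assay after 16 h compound exposure of THP-1 cells; compounds (final up to 57.5 uM) added 1 h before LPS (250 ng/mL) and ATP (1.25 mM) stimulation; lower signal means less secretion.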
An asterisk follows results filed as active; i = inactive; ? = inconclusive; nt = no result given; ! = not active in a repeat; [ ] = dose if it differs, or a comment. Most compounds without a hit are left out; they make up all but 5.7% or so of the library. Unless noted, calls come from the whole dose curve; as a rule, active = well fitted curve in the direction sought with a large enough effect; inconclusive = small, poorly fitted or top-dose-only effect, or another doubt; inactive = no such curve, though single readings can be large; an effect the other way counts as inactive or inconclusive.

SMILES | HepG2 tox | ATXN2 expr inh | TGFb SMAD3 inh | ATXN viability | IL-1B inflam inh
COc1cc(OC)c(C(=O)/C=C/c2ccc(OCc3ccccc3)c(OC)c2)c(OC)c1 | 6% | ? | 0% | i | -90*
Cc1c2ccccc2nc2c(F)c(NCCO)c(F)c(F)c12 | -6% | 8% | 47% | i | -87*
Cc1ccc(C(=O)OCC(=O)Nc2cc(C(C)(C)C)nn2-c2ccccc2)c(O)c1 | 0% | -6% | ? | i | -23
CCOc1nc2ccccc2nc1NS(=O)(=O)c1ccc(Cl)cc1 | -22% | -11% | -20% | i | 0
Cc1ccc(-c2c(C(=O)N3CCN(c4cccc(C)c4)C(C)C3)oc(=O)c3ccccc23)cc1 (stereo not drawn) | -35% | -18% | ? | i | nt
O=C(CCN1C(=O)S/C(=C\c2ccccc2)C1=O)N1CCOCC1 | -17% | 49% | -1% | i | -80*
CCOC(=O)c1sc(NC(=O)c2cc(-c3ccccc3C)nc3ccccc23)c(C#N)c1C | -31% | 0% | ? | ? | -83*
O=C(Nc1cccnc1)c1ccco1 | -26% | 3% | -2% | i | -3
CC1(Cc2ccc(OC(F)(F)F)cc2)C(=O)Nc2ccc(OC(F)(F)F)cc21 (stereo not drawn) | 18µM* | ? | ? | ? | -13
CC(=O)Nc1ccc(C=CC=Cc2cccc([N+](=O)[O-])c2)cc1 | 4% | 28% | ? | ? | -97*
Cc1ccc2c(Br)cc(Br)c(O)c2n1 | nt | 6.3µM* | nt | ? | nt
CN(CCCNC(=O)CSc1cc(=O)n(C)c2ccc(Cl)cc12)Cc1ccccc1 | -30% | -2% | -30% | ? | -54*
Cc1ccc(N(CC(=O)NCCc2ccc(F)cc2)S(=O)(=O)c2ccc(Cl)c([N+](=O)[O-])c2)c(C)c1 | 11µM* | ? | ? | ? | -96*
Oc1ccc(/C=N/Nc2ccnc3cc(Cl)ccc23)c(O)c1 | 5% | nt | -11% | ? | ?
Clc1nc(Cl)c2ncn(-c3ccccc3)c2n1 | -70% | ? | -20% | ? | -103*
Cc1ccc(NS(=O)(=O)c2ccc3[nH]c4c(c3c2)CCCCCC4)cc1C | -116% | -33% | ? | ? | nt
O=C(CN1C(=O)/C(=C/c2cccc(Cl)c2)SC1=S)NC1C=CS(=O)(=O)C1 (stereo not drawn) | -34% | -34% | ? | i | -63*
Oc1cc(-c2nc3ccccc3s2)cc2c1OCCN(Cc1cccn1-c1nccs1)C2 | nt | nt | nt | i | nt
Cc1snc(S(=O)(=O)/C(C#N)=N/Nc2ccc(C(F)(F)F)cc2)c1C#N | -32% | -9% | 10µM* | i | 3
Cc1cc(C)c2sc(N(CCCN(C)C)C(=O)c3ccc(S(=O)(=O)N(C)Cc4ccccc4)cc3)nc2c1 | -114% | ? | ? | nt | -110*
CC(=O)Nc1ccc(NC(=O)/C=C/c2ccc3c(c2)OCO3)cc1 | 0% | -3% | -20% | nt | 13
Cc1ccc(/C=N/NC(=O)c2ccncc2)s1 | 7% | 9% | 0% | i | 22
Cc1ncc(CO)c2c1Oc1nc(-c3ccccc3)nc(SCC(=O)N3CCCCC3)c1C2 | -12% | -39% | -8% | 14µM* | ?
CCOC(=O)c1c(C)[nH]c(C)c1S(=O)(=O)N1CCCC(C(=O)N2CCN(c3ccc(Cl)cc3)CC2)C1 (stereo not drawn) | -20% | ? | ? | ? | nt
COc1ccc2[nH]c(N=Nc3ccccc3C)c(O)c2c1 | -3% | 44% | -1% | i | -3
SMILES | HepG2 tox | ATXN2 expr inh | TGFb SMAD3 inh | ATXN viability | IL-1B inflam inh
Cc1c(C(=O)NCc2ccc(F)cc2)sc2ncnc(NCC3CCCO3)c12 (stereo not drawn) | nt | nt | nt | i | nt
CCOc1cc2c(cc1O)CCC1C2CCC2(C)C(O)CCC12 (stereo not drawn) | -8% | 4% | ? | ? | 10
COc1ccc(OC)c(NC(=O)c2c(NCc3cccs3)sc3c2CCCCC3)c1 | 0% | -7% | -26% | i | nt
O=S(=O)(c1ccc2nc(SCc3cccc(Cl)c3)[nH]c2c1)N1CCOCC1 | nt | -13% | 0% | i | -17
CC(C)(C)c1ccc(-c2nc(-c3ccncc3)no2)cc1 | 10µM* | 7% | 16µM* | i | 51
CCc1cc(-c2n[nH]c(C)c2-c2nc(C)cs2)c(O)cc1OC | -21% | -29% | -5% | i | -78*
Cc1cc(C(=O)Nc2ccccc2-c2nc(CNC(=O)c3cc4ccccc4cn3)c(C)o2)c(C)o1 | nt | nt | nt | i | nt
COc1ccc(Cc2n[nH]c(=S)n2C)cc1Br | 13% | -6% | -2% | i | -68*
CC(C)(C)NS(=O)(=O)c1ccc(CCC(=O)Nc2cc(Cl)ccc2Oc2ccccc2)cc1 | 1% | -16% | ? | i | -63*
COc1ccc(Nc2oc(COc3ccccc3F)nc2C#N)cc1 | -27% | ? | -2% | 35µM* | -2
O=C(Nc1ccc(F)cc1F)Nc1csc2ccccc12 | -40% | 34% | ? | i | -92*
N=c1c2c(n(Cc3ccccc3)c3c1CCC3)CCC2 | -5% | -29% | 0% | i | -28
COc1ccc(CN(C(=O)CSc2nnc(-c3c[nH]c4ccccc34)o2)c2ccc(F)cc2)cc1OC | 4% | ? | -26% | ? | -83*
Cc1nn(C)c(Cl)c1CN1CCCC(C(=O)Nc2ccc(-c3cscn3)cc2)C1 (stereo not drawn) | -27% | -7% | 5% | i | -69*
CN1CCN(c2ccnc(N(C)CCCCCCN)n2)CC1 | -33% | nt | 1% | nt | nt
COCC1CCCN(Cc2ccc3c(c2)CN(C(=O)c2cn4ccc(C)cc4n2)CCO3)C1 (stereo not drawn) | nt | nt | nt | i | nt
COc1cc(C(=O)N(C)CCOc2ccccc2)ccc1OCC(=O)Nc1cccc(C(F)(F)F)c1 | -9% | ? | ? | ? | -73*
O=C(NCCSc1ccccn1)c1ccc(Cl)cc1 | -9% | -9% | -15% | i | -8
N#Cc1ccccc1NC(=O)CSC1=Nc2ccccc2C2CC=NN12 (stereo not drawn) | -12% | -7% | -2% | ? | 25
Cc1onc(-c2c(Cl)cccc2Cl)c1C(=O)N1CCOCC1 | 3% | -4% | -9% | i | 13
COc1ccc(/C=C/C(=O)N(C)C2CCCCC2)cc1Br | -6% | 15% | -7% | ? | -68*
CCOC(=O)c1cc2sccc2n1CC(=O)N1CCCc2ccccc21 | -25% | -4% | -13% | ? | -50*
CC1=C(C)CS(=O)N(S(=O)(=O)c2ccc(Cl)cc2)C1 (stereo not drawn) | -75% | ? | ? | ? | -93*

Compound activity (PubChem)
